Data published in PubChem BioAssay.
Active and inactive are the calls of the source.

Experiments:
[1] = E. coli DRC41 culture turbidity changes, primary screen, E. coli filamentation inducer project, strain DRC41, OD650, 48 h (AID 1152);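 further: E. coli MC1000 strain DRC41 lacking acrAB efflux pump and sulA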; conditions: E. coli DRC41 (acrAB sulA), higher = more signal, called active from +8 up or from −8 down
[2] = small-molecule binders of probe aLefty1, primary screen, biochemical, small-molecule microarray, 635/667 nm fluorescence (AID 1153); conditions: higher = more signal;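 further: score merges spot fluorescence with signal-to-noise ratio from the scanned slide images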
[3] = PSAC antagonists in infected red cells, primary screen, cell-based, P. falciparum Indochina, OD700, 1 h (AID 1154); conditions: P. falciparum Indochina infected RBC osmotic lysis, higher = more signal, called active from +8 up or from −8 down
[4] = PSAC antagonists in infected red cells, primary screen, cell-based, P. falciparum Indochina, OD700, 2 h (AID 1155);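 further: lysis reports solute entry through the parasite surface anion channel PSAC; channel blockers reduce lysis of infected cells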; conditions: P. falciparum Indochina infected erythrocytes, osmotic lysis OD700; higher = more signal, called active from +8 up or from −8 down
[5] = osmotic lysis modulators in infected erythrocytes, primary screen, PSAC antagonist project, cell-based, P. falciparum Indochina, OD700, 3 h (AID 1156); conditions: higher = more signal, called active from +8 up or from −8 down
[6] = PSAC antagonists in infected red cells, primary screen, cell-based, P. falciparum Indochina, OD700, 18 h (AID 1157); conditions: P. falciparum Indochina infected erythrocytes, osmotic lysis OD700, 18 h; higher = more signal, called active from +8 up or from −8 down
[7] = modulators of S6 phosphorylation in cells, primary screen, cell-based, A549, cytoblot, luminescence, serum-stimulated (AID 1158); conditions: A549 phospho-S6 cytoblot, 5 h, higher = more signal;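 further: serum-stimulated A549 lung adenocarcinoma cells; signal is phosphorylated S6 detected by cytoblot immunostaining with HRP secondary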
[8] = target: NADPH oxidase 2 (Homo sapiens) (UniProt P04839); assay: NOX2-dependent H2O2 signal modulators, primary screen, NOX inhibitor project, cell-based, HEK293-NOX2, PMA-stimulated, Amplex Red fluorescence (AID 1159); conditions: 45 min, higher = more signal, called active from +8 up or from −8 down; further: test concentration not given here
[9] = target: NADPH oxidase 4 (Homo sapiens) (UniProt Q9NPH5); assay: NOX4-dependent H2O2 signal modulators, primary screen, NOX inhibitor project, cell-based, HEK293-NOX4, tetracycline-induced, Amplex Red fluorescence (AID 1160); conditions: 45 min, higher = more signal, called active from +8 up or from −8 down
[10] = target: NADPH oxidase 5 (Homo sapiens) (UniProt Q96PH1); assay: NOX5-dependent H2O2 signal modulators, primary screen, NOX inhibitor project, cell-based, HEK293-NOX5, Amplex Red fluorescence (AID 1161); conditions: HEK293-NOX5, ionomycin, 45 min, higher = more signal
[11] = A549 cell viability effects, profiling panel, calcein-AM fluorescence, 48 h, basal (AID 1162); conditions: higher = more signal; further: test concentration not given here
[12] = adipocyte viability effects, profiling panel, cell-based, 3T3-L1 adipocytes, calcein-AM fluorescence, 48 h, basal (AID 1163); conditions: 3T3-L1 adipocytes viability, higher = more signal; further: test concentration not given here
[13] = HepG2 cell viability effects, profiling panel, calcein-AM fluorescence, 48 h, basal (AID 1164); conditions: higher = more signal; further: test concentration not given here
[14] = MM1S cell viability effects, profiling panel, calcein-AM fluorescence, 48 h, basal (AID 1165); conditions: higher = more signal;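 further: viability of MM1S multiple myeloma cells under basal unstimulated conditions; test concentration not given here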
[15] = basal RPMI8226 viability, no added stimulus, profiling panel, cell-based, calcein-AM fluorescence, 48 h, PK04 Diversity Set (AID 1166); conditions: RPMI8226 myeloma viability, higher = more signal;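 further: cells grown under basal conditions without added stimulus; test concentration not given here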
[16] = basal HepG2 mitochondrial membrane potential changes, profiling panel, cell-based, JC-1 fluorescence, 24 h, 100 nL compound (AID 1167); conditions: higher = more signal; further: test concentration not given here
[17] = basal 3T3-L1 adipocyte mitochondrial potential changes, profiling panel, cell-based, JC-1 fluorescence, 3T3-L1 adipocytes, 24 h, 100 nL compound (AID 1168); conditions: JC-1 mitochondrial fluorescence, higher = more signal, called active from +8 up or from −8 down; further: test concentration not given here
[18] = basal RPMI8226 mitochondrial membrane potential changes, profiling panel, cell-based, JC-1 fluorescence, 24 h, 100 nL compound (AID 1169); conditions: RPMI8226 myeloma, JC-1 mitochondrial potential fluorescence, higher = more signal; further: test concentration not given here
[19] = basal MM1S mitochondrial membrane potential changes, profiling panel, cell-based, JC-1 fluorescence, 24 h, 100 nL compound (AID 1170); conditions: higher = more signal; further: test concentration not given here
[20] = A549 lung cancer cell viability effects, profiling panel, resazurin fluorescence, 24 h, PK04 Diversity Set (AID 1171); conditions: higher = more signal, called active from +8 up or from −8 down; further: test concentration not given here

Sequence of NADPH oxidase 5 (Homo sapiens) (Q96PH1 whole entry, looked up): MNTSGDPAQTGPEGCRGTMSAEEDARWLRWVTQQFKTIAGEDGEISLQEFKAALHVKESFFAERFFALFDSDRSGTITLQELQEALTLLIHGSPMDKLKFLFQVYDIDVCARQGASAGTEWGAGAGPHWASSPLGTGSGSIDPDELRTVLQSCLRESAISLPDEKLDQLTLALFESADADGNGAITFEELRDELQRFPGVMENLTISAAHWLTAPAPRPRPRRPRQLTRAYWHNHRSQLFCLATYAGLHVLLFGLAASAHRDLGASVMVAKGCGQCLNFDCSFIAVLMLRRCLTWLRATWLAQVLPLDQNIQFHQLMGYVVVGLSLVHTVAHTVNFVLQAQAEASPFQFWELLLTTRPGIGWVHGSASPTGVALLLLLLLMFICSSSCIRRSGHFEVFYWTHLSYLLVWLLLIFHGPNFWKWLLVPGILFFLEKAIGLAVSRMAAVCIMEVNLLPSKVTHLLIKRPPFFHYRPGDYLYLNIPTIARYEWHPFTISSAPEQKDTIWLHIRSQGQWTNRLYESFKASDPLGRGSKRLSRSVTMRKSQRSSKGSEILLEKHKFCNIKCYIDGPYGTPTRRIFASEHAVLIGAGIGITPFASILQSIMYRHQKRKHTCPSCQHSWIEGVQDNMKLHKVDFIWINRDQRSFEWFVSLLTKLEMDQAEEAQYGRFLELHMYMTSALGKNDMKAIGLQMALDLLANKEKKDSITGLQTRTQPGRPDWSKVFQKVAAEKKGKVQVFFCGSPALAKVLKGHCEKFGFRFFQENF
Sequence of NADPH oxidase 2 (Homo sapiens) (P04839 whole entry, looked up): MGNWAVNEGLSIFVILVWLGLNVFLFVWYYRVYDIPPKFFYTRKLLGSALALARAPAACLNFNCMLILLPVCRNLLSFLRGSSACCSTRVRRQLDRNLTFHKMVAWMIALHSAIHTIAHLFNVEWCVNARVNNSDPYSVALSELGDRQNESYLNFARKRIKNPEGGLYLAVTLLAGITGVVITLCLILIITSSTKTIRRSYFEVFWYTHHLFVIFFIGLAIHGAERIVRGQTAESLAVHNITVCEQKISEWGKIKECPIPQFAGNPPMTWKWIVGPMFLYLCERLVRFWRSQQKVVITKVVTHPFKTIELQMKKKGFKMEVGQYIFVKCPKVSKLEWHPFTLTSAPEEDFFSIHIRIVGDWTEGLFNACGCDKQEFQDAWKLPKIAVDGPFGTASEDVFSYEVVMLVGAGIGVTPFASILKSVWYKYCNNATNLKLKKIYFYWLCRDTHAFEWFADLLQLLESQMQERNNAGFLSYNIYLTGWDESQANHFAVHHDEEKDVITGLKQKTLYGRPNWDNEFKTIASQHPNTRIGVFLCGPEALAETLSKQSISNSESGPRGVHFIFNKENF
Sequence of NADPH oxidase 4 (Homo sapiens) (Q9NPH5 whole entry, looked up): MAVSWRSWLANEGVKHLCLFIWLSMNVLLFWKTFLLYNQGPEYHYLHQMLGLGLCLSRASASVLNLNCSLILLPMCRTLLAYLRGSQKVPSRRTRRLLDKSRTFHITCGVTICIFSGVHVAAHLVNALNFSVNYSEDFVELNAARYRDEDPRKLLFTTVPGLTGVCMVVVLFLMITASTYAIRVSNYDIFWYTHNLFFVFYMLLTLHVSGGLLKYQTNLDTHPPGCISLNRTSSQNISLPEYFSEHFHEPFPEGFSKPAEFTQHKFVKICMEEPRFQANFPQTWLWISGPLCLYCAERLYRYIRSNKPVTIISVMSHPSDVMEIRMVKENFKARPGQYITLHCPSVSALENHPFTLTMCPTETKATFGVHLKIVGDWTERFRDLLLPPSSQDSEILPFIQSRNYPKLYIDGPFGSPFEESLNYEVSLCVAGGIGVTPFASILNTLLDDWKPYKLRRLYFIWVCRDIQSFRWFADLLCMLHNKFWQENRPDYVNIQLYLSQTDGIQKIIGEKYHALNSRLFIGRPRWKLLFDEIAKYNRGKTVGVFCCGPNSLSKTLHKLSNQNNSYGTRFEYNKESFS

| SMILES | z-score [1] | composite z-score [2] | z-score [3] | z-score [4] | z-score [5] | z-score [6] | z-score [7] | z-score [8] | z-score [9] | z-score [10] | z-score [11] | z-score [12] | z-score [13] | z-score [14] | z-score [15] | z-score [16] | z-score [17] | z-score [18] | z-score [19] | z-score [20] |
| --- | --- | --- | --- | --- | --- | --- | --- | --- | --- | --- | --- | --- | --- | --- | --- | --- | --- | --- | --- | --- |
| COc1ccc(CCNC(=O)[C@@]2(Sc3ccc(C)cc3)CC(=O)N(Cc3cc(C(F)(F)F)cc(C(F)(F)F)c3)[C@@H]2c2ccc(CO)cc2)cc1 | -0.601 (inactive) | 0.469 | 1.54 (inactive) | 0.518 (inactive) | 0.0927 (inactive) | -0.0392 (inactive) | 0.0684 | -0.626 (inactive) | 0.539 (inactive) | 1.02 | -0.147 | 0.7 | -0.29 | -0.305 | -0.24 | 0.016 | -0.563 (inactive) | 1.15 | -0.145 | 0.423 (inactive) |
| CC(=O)n1cc(C(O)C2C=CC3C(=O)N(c4ccccc4)C(=O)C3N2Nc2ccccc2F)c2ccccc21 (stereo not given) | 0.506 (inactive) | -0.147 | 8 (active) | 1.04 (inactive) | 0.0784 (inactive) | -0.0595 (inactive) | 0.988 | -1.82 (inactive) | -3.23 (inactive) | -0.614 | 0.512 | 0.23 | -0.798 | -0.834 | -0.056 | -0.69 | -1.2 (inactive) | 0.408 | -1.41 | 0.423 (inactive) |
| [N-]=[N+]=Nc1ccccc1[C@@H]1OC(c2ccc(OCCCO)cc2)=N[C@]1(Cc1ccccc1)C(N)=O | 1.7 (inactive) | 0.0576 | 30.7 (active) | 31.3 (active) | 2.22 (inactive) | 3.17 (inactive) | -0.414 | 0.865 (inactive) | 0.46 (inactive) | -1.48 | 0.289 | -0.186 | 0.765 | -0.835 | -2.14 | 0.308 | 0.119 (inactive) | -0.719 | -0.789 | -0.199 (inactive) |
| CCCCC(=C=CC[C@@H](O)c1cccc(OCCO)c1)CCO | 0.896 (inactive) | -0.142 | 6.54 (inactive) | 1.02 (inactive) | 0.842 (inactive) | 0.528 (inactive) | 1.3 | -0.681 (inactive) | -0.283 (inactive) | -1.8 | 1.58 | -0.634 | 0.98 | 0.859 | 0.0922 | 0.416 | 1.27 (inactive) | 0.044 | -1.09 | 1.06 (inactive) |
| O=C1N(CCS(=O)(=O)c2ccccc2)c2ccccc2[C@@H]2OC(c3ccc(OCCCO)cc3)=N[C@]12CCS(=O)(=O)c1ccccc1 | -0.927 (inactive) | 0.677 | 28.2 (active) | 23.7 (active) | 1.18 (inactive) | 3.96 (inactive) | -0.47 | 0.678 (inactive) | 2.42 (inactive) | 2.43 | 0.762 | 0.675 | -0.136 | -1.68 | -0.104 | -1.04 | 1.48 (inactive) | -0.845 | -0.774 | 0.967 (inactive) |
| O=C1C2C=CC(C(O)c3cccc(O)c3)N(Nc3ccccc3F)C2C(=O)N1c1ccccc1 (stereo not given) | 0.906 (inactive) | 0.137 | 9.49 (active) | 1.43 (inactive) | 0.868 (inactive) | 0.0443 (inactive) | 3 | -4.98 (inactive) | -5.16 (inactive) | -6.27 | -0.769 | 0.906 | -1.28 | -1.95 | -1.9 | -1.66 | -1.85 (inactive) | 0.742 | -1.64 | 0.249 (inactive) |
| C=CCC(OC(C)=O)[C@@H]1[C@@H](N(Cc2ccc(-c3ccccc3)cc2)C(=O)c2ccc(C)cc2)c2cc(OCCCO)ccc2N1C(=O)c1ccc2ccccc2c1 (stereo not given in full) | 2.09 (inactive) | 0.0367 | 0.0032 (inactive) | -0.792 (inactive) | -1.31 (inactive) | -1.33 (inactive) | 1.18 | -0.167 (inactive) | 0.972 (inactive) | 1.94 | 2.26 | 0.558 | 1.71 | 0.697 | -0.481 | 3.18 | -0.379 (inactive) | 0.0174 | 0.593 | 0.864 (inactive) |
| C=CC[C@@]1(C(=O)O)N=C(c2ccc(OCCCO)cc2)O[C@@H]1c1ccccc1CN=[N+]=[N-] | 0.578 (inactive) | -0.335 | 25.8 (active) | 16.5 (active) | 1.15 (inactive) | 1.71 (inactive) | 0.842 | -0.235 (inactive) | 1.24 (inactive) | 0.186 | -0.473 | 0.891 | 0.545 | 0.15 | 0.0466 | 0.171 | -0.164 (inactive) | -0.973 | -1.54 | 0.611 (inactive) |
| CC(C)[Si](C#CCCCC#N)(O[C@H](c1ccccc1)c1cn([C@H](C)c2ccccc2)nn1)C(C)C | 1.03 (inactive) | -0.0984 | 1.66 (inactive) | 0.878 (inactive) | 0.0478 (inactive) | 0.211 (inactive) | 0.147 | 1.19 (inactive) | 0.406 (inactive) | 0.255 | -1.38 | -0.348 | 0.571 | -0.057 | -2.68 | 6.54 | -0.289 (inactive) | 0.0785 | -0.733 | 1.07 (inactive) |
